In PubChem BioAssay (NCATS):
Values without a mark were called inactive. Records with an inconclusive call do not appear. Activity calls are given as the source filed them. Unless noted, the call rests on the fitted dose curve; in most records, active means well fitted inhibition curve with a large enough effect; inconclusive means small, poorly fitted or top-dose-only effect; inactive means flat fitted curve, though single readings scatter.

Assays:
[1] = target: Glucocorticoid receptor (Homo sapiens) (UniProt P04150); test: GR-EFC Redistribution (AID 451; calls by dose curve); conditions: CHO-K1 GR-EFC translocation, beta-gal luminescence, 2 h
Chain of Glucocorticoid receptor (Homo sapiens) (P04150 whole entry, looked up, the tested form may be a part): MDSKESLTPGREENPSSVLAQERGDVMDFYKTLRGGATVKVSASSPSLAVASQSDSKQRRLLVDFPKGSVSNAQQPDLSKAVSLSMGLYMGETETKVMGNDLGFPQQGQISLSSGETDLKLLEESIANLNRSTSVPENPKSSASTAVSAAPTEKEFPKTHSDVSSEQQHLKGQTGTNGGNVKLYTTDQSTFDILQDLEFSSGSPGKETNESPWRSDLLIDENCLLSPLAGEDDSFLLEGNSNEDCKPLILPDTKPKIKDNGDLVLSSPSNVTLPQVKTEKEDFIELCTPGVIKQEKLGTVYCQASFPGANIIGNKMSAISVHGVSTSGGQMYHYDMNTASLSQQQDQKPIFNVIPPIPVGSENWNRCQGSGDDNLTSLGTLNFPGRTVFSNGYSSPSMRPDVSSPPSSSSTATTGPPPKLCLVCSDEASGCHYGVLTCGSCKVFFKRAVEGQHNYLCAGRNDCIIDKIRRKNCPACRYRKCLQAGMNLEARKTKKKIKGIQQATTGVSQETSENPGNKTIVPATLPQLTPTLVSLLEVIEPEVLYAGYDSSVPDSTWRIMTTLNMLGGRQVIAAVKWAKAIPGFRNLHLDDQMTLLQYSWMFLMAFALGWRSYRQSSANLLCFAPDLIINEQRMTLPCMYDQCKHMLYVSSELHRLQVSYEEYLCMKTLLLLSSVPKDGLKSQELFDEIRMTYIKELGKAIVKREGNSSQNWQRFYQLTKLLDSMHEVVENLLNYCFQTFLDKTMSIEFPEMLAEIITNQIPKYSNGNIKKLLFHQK
Summary of the method: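 CHO-K1 cells stably expressing nuclear-localized β-gal enzyme acceptor and GR fused C-terminally to the enzyme donor fragment; ligand-driven nuclear translocation restores β-gal by complementation. Compounds titrated up to 46 uM final, 2 h at 37 °C; luminescence read.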

[2] = test system: 7G8; test: qHTS profiling for inhibitors of Plasmodium falciparum proliferation (AID 504749); further: nearly all actives have a fitted effect of over 60% in size; conditions: P. falciparum in erythrocytes, SYBR Green DNA, 72 h; series mostly up to 28.7 µM
Summary of the method: (§1)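 Fluorescence of SYBR Green-bound parasite DNA, read at 485/535 nm, served as the growth measure. Infected erythrocytes were cultured with compound 72 h; artemisinin (0.29 uM) and DMSO wells defined the normalization range.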

[3] = test system: AS120; test: as above; conditions: P. falciparum in erythrocytes, SYBR Green DNA, 72 h; series mostly up to 28.7 µM
Summary of the method: as §1

[4] = test system: ATS95; test: as above; conditions: P. falciparum in erythrocytes, SYBR Green DNA, 72 h; series mostly up to 28.7 µM
Summary of the method: as §1

[5] = test system: C2A; test: as above; conditions: P. falciparum in erythrocytes, SYBR Green DNA, 72 h; series mostly up to 28.7 µM
Summary of the method: as §1

[6] = test system: CP191; test: as above; conditions: P. falciparum in erythrocytes, SYBR Green DNA, 72 h; series mostly up to 28.7 µM
Summary of the method: as §1

[7] = test system: CP203; test: as above; conditions: P. falciparum in erythrocytes, SYBR Green DNA, 72 h; series mostly up to 28.7 µM
Summary of the method: as §1

[8] = test system: CP215; test: as above; conditions: P. falciparum in erythrocytes, SYBR Green DNA, 72 h; series mostly up to 28.7 µM
Summary of the method: as §1

[9] = test system: CP217; test: as above; conditions: P. falciparum in erythrocytes, SYBR Green DNA, 72 h; series mostly up to 28.7 µM
Summary of the method: as §1

[10] = test system: CP237; test: as above; conditions: P. falciparum in erythrocytes, SYBR Green DNA, 72 h; series mostly up to 28.7 µM
Summary of the method: as §1

[11] = test system: CP252; test: as above; conditions: P. falciparum in erythrocytes, SYBR Green DNA, 72 h; series mostly up to 28.7 µM
Summary of the method: as §1

[12] = test system: CP256; test: as above; conditions: P. falciparum in erythrocytes, SYBR Green DNA, 72 h; series mostly up to 28.7 µM
Summary of the method: as §1

[13] = test system: CP268; test: as above; conditions: P. falciparum in erythrocytes, SYBR Green DNA, 72 h; series mostly up to 28.7 µM
Summary of the method: as §1

[14] = test system: CP269; test: as above; conditions: P. falciparum in erythrocytes, SYBR Green DNA, 72 h; series mostly up to 28.7 µM
Summary of the method: as §1

[15] = test system: CP305; test: as above; conditions: P. falciparum in erythrocytes, SYBR Green DNA, 72 h; series mostly up to 28.7 µM
Summary of the method: as §1

[16] = test system: P93_24; test: as above; conditions: P. falciparum in erythrocytes, SYBR Green DNA, 72 h; series mostly up to 28.7 µM
Summary of the method: as §1

[17] = test system: PC26; test: as above; conditions: P. falciparum in erythrocytes, SYBR Green DNA, 72 h; series mostly up to 28.7 µM
Summary of the method: as §1

[18] = test system: PC49; test: as above; conditions: P. falciparum in erythrocytes, SYBR Green DNA, 72 h; series mostly up to 28.7 µM
Summary of the method: as §1

[19] = test system: TAB109; test: as above; conditions: P. falciparum in erythrocytes, SYBR Green DNA, 72 h; series mostly up to 28.7 µM
Summary of the method: as §1

[20] = test system: W2; test: as above; conditions: P. falciparum in erythrocytes, SYBR Green DNA, 72 h; series mostly up to 28.7 µM
Summary of the method: as §1
Potency means the concentration at half of the fitted maximal effect.

| SMILES | Potency [1] [nM] | Potency [2] | Potency [3] | Potency [4] | Potency [5] | Potency [6] | Potency [7] | Potency [8] | Potency [9] | Potency [10] | Potency [11] | Potency [12] | Potency [13] | Potency [14] | Potency [15] | Potency [16] | Potency [17] | Potency [18] | Potency [19] | Potency [20] |
| --- | --- | --- | --- | --- | --- | --- | --- | --- | --- | --- | --- | --- | --- | --- | --- | --- | --- | --- | --- | --- |
| C[C@@]12C(=O)OC(=O)[C@]1(C)[C@H]1CC[C@@H]2O1 | > 20600 | 2820 nM (active) | 3550 nM (active) | 3980 nM (active) | 3980 nM (active) | 1580 nM (active) | 2560 nM (active) | 2280 nM (active) | 2510 nM (active) | 1260 nM (active) | 3980 nM (active) | 3980 nM (active) | 2870 nM (active) | 2560 nM (active) | 2870 nM (active) | 3980 nM (active) | 2870 nM (active) | 2240 nM (active) | 2820 nM (active) | 2280 nM (active) |
| CC(/C=C1\SC(=S)N(CC(=O)O)C1=O)=C\c1ccccc1 |  | inactive | inactive | inactive | inactive | inactive | inactive | inactive | inactive | inactive | inactive | inactive |  | inactive | inactive | inactive | inactive | inactive | inactive | inactive |
| C=C1CCC2[C@](C)(CO)C(O)CC[C@]2(C)C1C/C=C1/C(=O)OCC1O (stereo not given in full) |  |  |  |  |  |  |  |  |  |  |  |  | inactive |  |  |  |  |  |  |  |
| CN(CCOc1ccc(C[C@H](Nc2ccccc2C(=O)c2ccccc2)C(=O)O)cc1)c1ccccn1 | > 46000 |  |  |  |  |  |  |  |  |  |  |  |  |  |  |  |  |  |  |  |
